Assay results taken from the supplement of paper PMC10338343.
± gives the standard deviation.

system: EfPiwi piRISC loaded with L1MC piRNA (26 nt); assay: pre-steady-state target cleavage rate (min^-1); auxiliary factor: 500 nM Ephydatia muelleri Gtsf1; guide: L1MC piRNA 5'p-UAACUAAAUACUAUGCAAGCUGUAGG; MIWI and MILI are mouse PIWI proteins and EfPiwi is from a freshwater sponge; tags in brackets are library labels; higher = faster piRNA-guided slicing of the target
Method in brief: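 Sequencing of uncleaved targets, normalised to depth and to weakly complementary targets, was the readout of this Cleave-'n-Seq assay. A transcribed, DNA-blocked target RNA library (0.1 nM) was mixed with 1 nM active affinity-purified piRISC carrying one synthetic guide, with or without 500 nM GTSF1 partner protein, in HEPES–potassium acetate buffer at 33 °C for 0–8 or 0–960 min. Three trials were pooled, k3 was capped at 0.0001 min^-1, and a burst-and-steady-state fit gave the pre-steady-state cleavage rate.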

Sequence | pre-steady-state target cleavage rate
UCCUGGAACAGCGUGCAUAGUAUUUAGUUA | 0.0168 ± 0.005
UCCUGGAACAGCUCUGCAUAGUAUUUAGUUA | 0.0165 ± 0.005
UCCUGGUUCAGCUUGGAUAGUAUUUAGUUA | 0.00792 ± 0.0035
UCCUGGAUCAGCUUGCUUAGUAUUAAGUUA | 0.00376 ± 0.0025
UCCUGGAUGUCGAACCAUAGUAAUUAGUUA | < 0.0001
UCCUGGAUGUCGAACGAUAGUCAUUUAGUUA | < 0.0001
UCCUGGAUGUCGAACGUAUCUAUUUUCUUA | < 0.0001
UCCUGGAUGUGAUUGCAUAGUAUUUAGUUA | 0.00623 ± 0.0031
UCCUGUUACAGCUUGCAUAGUAUUUAGUUA | 0.231 ± 0.07
UCCUCCUUCAGCUUGCAUAGAAUUUAGUUA | 0.00469 ± 0.0021
UCCUGGAUGUCGAACCAUAGUAUUUACGUUA | < 0.0001
UCCUGGAUGUCGAACCAGAGUAUUUAGUUA | < 0.0001
UCCUGGAUGUCGAACGUUAGUAUUAAGUAA | < 0.0001
UCCUGGAUCAGCUUGCAUAGUUUUAAGUUA | 0.00285 ± 0.0028
UCCUGGAUGUCGUCUGCAUAGUAUUUAGUUA | 0.00907 ± 0.0032
UCCUGGAUGUCGAACGUAUCUAUUAUAGUUA | < 0.0001
UCCUGCUACAGCUUGCAUAGUAAAUAGUAA | 0.00351 ± 0.0022
UCCUGGAUGUCGAACCAUAGUAUCUUAGUUA | < 0.0001
UCCUGGAUCAGCUUCCAUAGUAUUUAGAUA | 0.00231 ± 0.0018
UCCUCCUACACGAUGCAUAGUAUUUAGUAA | 0.00453 ± 0.0027
UCCUGGUACAGCUUGCUUAGUAAUUAGUUA | 0.00675 ± 0.0033
UCCUGGAUGUCGUGCAUAGUAUUUAGUUA | 0.00802 ± 0.003
UCCUGGAUCAGCUUGCCAUAGUAUUUAGUUA | 0.00658 ± 0.0025
UCCUGGUAACAGCUUGCAUAGUAUUUAGUUA | 0.0495 ± 0.011
